In PubChem BioAssay (NCATS):
Inconclusive results are not listed. Calls of active or inactive are those of the source. Calls come from the whole dose curve; as a rule, active = well fitted inhibition curve with a large enough effect; inconclusive = small, poorly fitted or top-dose-only effect; inactive = flat fitted curve, though single readings scatter.

Tests used:
Assay in all cases: qHTS profiling for inhibitors of Plasmodium falciparum proliferation (AID 504749); note: nearly all actives have a fitted effect of over 60% in size
Details in all cases: P. falciparum in erythrocytes, SYBR Green DNA, 72 h; series mostly up to 28.7 µM
[1] = test system: CP305
Outline: (§1)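 P. falciparum-infected erythrocytes (0.3% parasitemia, 2.5% hematocrit) incubated with compound 72 h at 37 C, 5% CO2. Parasite DNA detected by SYBR Green after lysis, overnight at room temperature; normalised to 0.29 uM artemisinin and DMSO.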

[2] = test system: CP315
Outline: as §1

[3] = test system: CP325
Outline: as §1

[4] = test system: CP329
Outline: as §1

[5] = test system: DFO2036
Outline: as §1

[6] = test system: DIV14
Outline: as §1

[7] = test system: DIV17
Outline: as §1

[8] = test system: DIV30
Outline: as §1

[9] = test system: Dd2
Outline: as §1

[10] = test system: CP335
Outline: as §1

Measured: Potency
Potency is the fitted concentration of half-maximal effect.

COC(=O)[C@@H](N)CS
not listed: [10]
inactive: all other assays above

COc1ccccc1N1CCN(CCCC(=O)c2ccc(F)cc2)CC1
not listed: [6] | [7]
inactive: all other assays above

CCOC(=O)[C@@H](N)CS
not listed: [10]
inactive: all other assays above

Cc1ncc(C[n+]2csc(CCO)c2C)c(N)n1
not listed: [10]
inactive: all other assays above

NC(=O)CC[C@@H]1NC(=O)[C@H](Cc2ccccc2)NC(=O)[C@H](Cc2ccc(O)cc2)NC(=O)[C@@H](N)CSSC[C@@H](C(=O)N2CCC[C@H]2C(=O)N[C@@H](CCCN=C(N)N)C(=O)NCC(N)=O)NC(=O)[C@H](CC(N)=O)NC1=O
not listed: [5] | [7] | [10]
inactive: all other assays above

O=C(Nc1ccc(O)cc1)c1ccccc1O
not listed: [8] | [10]
inactive: all other assays above

CC(=O)Nc1ccc(NC(=S)NC(=O)c2ccc(C(C)(C)C)cc2)cc1
not listed: [6] | [9] | [10]
inactive: all other assays above

CN1CCCC(CN2c3ccccc3Sc3ccccc32)C1 (stereo not given)
active: [6] 8.49 µM | [7] 8.49 µM | [9] 4.47 µM
inactive: [1] | [2] | [3] | [4]

NCC[C@H](O)C(=O)N[C@@H]1C[C@H](N)[C@@H](O[C@H]2O[C@H](CN)[C@@H](O)[C@H](O)[C@H]2O)[C@H](O)[C@H]1O[C@H]1O[C@H](CO)[C@@H](O)[C@H](N)[C@H]1O
not listed: [10]
inactive: all other assays above

CC(O)CN(C)C (stereo not given)
not listed: [4]
inactive: all other assays above

Cc1c(C)c2c(c(C)c1OC(=O)CCC(=O)O)CC[C@@](C)(CCC[C@H](C)CCC[C@H](C)CCCC(C)C)O2
active: [9] 11.2 µM
not listed: [10]
inactive: all other assays above

O=C(O[C@H]1CN2CCC1CC2)N1CCc2ccccc2[C@@H]1c1ccccc1
active: [6] 3.79 µM | [7] 4.26 µM | [9] 4.47 µM
not listed: [8] | [10]
inactive: all other assays above

CC1CC(OC(=O)C(O)c2ccccc2)CC(C)(C)C1 (stereo not given)
not listed: [10]
inactive: all other assays above

N[C@@H](Cc1cc(I)c(Oc2ccc(O)c(I)c2)c(I)c1)C(=O)O
active: [6] 13.5 µM
inactive: [1] | [2] | [3] | [4]

CN1CCc2c(c3ccccc3n2Cc2ccccc2)C1
inactive: [1] | [2] | [4] | [5] | [8]

C=CCOc1ccc(CC(=O)O)cc1Cl
not listed: [10]
inactive: all other assays above

CC/C=C\C/C=C\C/C=C\CCCCCCCC(=O)O
not listed: [6] | [10]
inactive: all other assays above

CC[C@H]1OC(=O)[C@H](C)[C@@H](O[C@H]2C[C@@](C)(OC)[C@@H](O)[C@H](C)O2)C(C)[C@@H](O[C@@H]2O[C@H](C)C[C@H](N(C)C)[C@@H]2O)[C@](C)(OC)C[C@@H](C)C(=O)[C@H](C)[C@@H](O)[C@]1(C)O (stereo not given in full)
active: [10] 6.75 µM
not listed: [3] | [4] | [9]
inactive: all other assays above

NCCO/C=C/[C@H](N)C(=O)O
not listed: [3]
inactive: all other assays above

CC1CCC(NC(=O)N(CCCl)N=O)CC1 (stereo not given)
not listed: [6] | [9] | [10]
inactive: all other assays above

Cc1cc(C(=O)NCCc2ccc(S(=O)(=O)NC(=O)NN3CCCCCC3)cc2)no1
not listed: [6] | [7] | [8]
inactive: all other assays above

O=C1[O][Bi][O]c2ccccc21
not listed: [10]
inactive: all other assays above

CCOC(=O)Cc1ccc(-c2ccccc2)cc1
not listed: [5] | [8] | [10]
inactive: all other assays above

C[C@]12CCC(=O)C[C@@H]1CC[C@@H]1[C@@H]2CC[C@]2(C)C=CC[C@@H]12
not listed: [10]
inactive: all other assays above

CCCc1nc(C(C)(C)O)c(C(=O)OCc2oc(=O)oc2C)n1Cc1ccc(-c2ccccc2-c2nn[nH]n2)cc1
not listed: [7] | [10]
inactive: all other assays above

COc1ccc2nc(NC(=O)Nc3ccccc3)sc2c1
inactive: [1] | [2] | [3] | [10] | [5]
active: [7] 4.78 µM

Cn1c(=O)c2c(ncn2CCOC(=O)C(C)(C)Oc2ccc(Cl)cc2)n(C)c1=O
not listed: [5]
inactive: all other assays above

CCN(CC)CCC(=O)N1c2ccccc2Sc2ccc(C(F)(F)F)cc21
inactive: [1] | [2] | [3] | [4] | [5]
active: [6] 6.75 µM

Cc1cc(-c2ccc(N=Nc3c(S(=O)(=O)O)cc4cc(S(=O)(=O)O)cc(N)c4c3O)c(C)c2)ccc1N=Nc1c(S(=O)(=O)O)cc2cc(S(=O)(=O)O)cc(N)c2c1O
not listed: [6] | [7] | [10]
inactive: all other assays above

CCC(O)c1ccccc1 (stereo not given)
not listed: [10]
inactive: all other assays above
